An excerpt weighted towards active compounds, which were near 13% of everything screened.
WT yeast gro inh: growth inhibition of WT yeast, mitochondrial fusion screen; inhibition, % at 10 µM; mitochondrial fusion phenotypic screen, WT strain; 190,000 tested, 2.1% active; in the data active = inhibition above about 58%; tested in S. cerevisiae
L major viab: inhibitors of Leishmania major promastigote growth. Leishmania major promastigotes, resazurin fluorescence viability. inhibition, % at 10 µM. 200,000 tested, 9% active. AID 1063; in the data active = inhibition above about 50%;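 note: promastigotes grown with compound for 44 hours at 28 °C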
RAM inhibit: yeast RAM network inhibition; S. cerevisiae dse1pr::URA3 reporter, 5-FOA growth OD615, 2 d; analog-sensitive cbk1-as2 kinase mutant strain; inhibition, % at 50 µM; 190,000 tested, 1.8% active;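 active = inhibition above a set limit, 3 SD over mean compound inhibition, cut at about 8.4% in these data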;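 note: inhibition rescues growth on 5-FOA so higher OD means more RAM inhibition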
CHOP inh: blocks CHOP induction under ER stress. CHO-K1 CHOP-promoter luciferase, tunicamycin-induced, 15-18 h. inhibition, % at 10 µM. 220,000 tested, 3.8% active. AID 2732;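 active = compounds that reduced the stress-induced luciferase reporter signal by more than about 70% of percent inhibition, limit read from the data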
CHOP confirm: confirmation of CHOP induction inhibitors | inhibition, % at 10 µM | shares compounds with CHOP inh | 2,100 tested, 45% active | CHO-CHOP promoter luciferase reporter, tunicamycin-induced, luminescence | AID 504437;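 active = mean of three repeat readings of reporter signal inhibition above a set limit, cut at about 70% in these data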
Hits are given with their value; - = inactive; . = not tested or not shown.

SMILES | WT yeast gro inh | L major viab | RAM inhibit | CHOP inh | CHOP confirm
CNC(=O)COC(=O)c1ccccc1C(=O)c1ccc(Cl)c([N+](=O)[O-])c1 | - | - | - | 97.2 | -
Cc1ccc(-c2nn(-c3ccccc3)cc2C=C2C(=O)CC(C)(C)CC2=O)cc1 | - | 96.5 | - | 98.4 | -
Cc1ccc2oc(-c3cccc(NC(=O)c4cc(-n5cnnc5)ccc4Cl)c3)nc2c1 | - | - | - | 101.7 | -
CC1CCCCC1n1c(=S)[nH]c2ccccc2c1=O (stereo unspecified) | 76 | - | - | 103 | -
NC(=O)CC(NC(=O)Cc1cccc2ccccc12)c1ccc(NCc2ccc(F)cc2)c([N+](=O)[O-])c1 (stereo unspecified) | . | . | . | 105.3 | 108.2
FC(F)(F)c1cccc(NC(=S)NCC2COc3ccccc3O2)c1 (stereo unspecified) | 88.7 | 51.4 | - | 103.4 | -
Cc1cc(C)nc(NS(=O)(=O)c2ccc(NC(=O)C3COc4ccccc4O3)cc2)n1 (stereo unspecified) | - | - | - | - | .
O=C(OCn1ncc(Br)c(Br)c1=O)c1c(F)cccc1F | - | 100.4 | - | . | 124.7
COCCNC(=O)c1ccccc1NC(=O)C1COc2ccccc2O1 (stereo unspecified) | - | - | - | - | .
Cc1c(Br)c(O)c(Br)c2sc(=O)oc12 | . | . | . | - | .
O=C1C=CC(=O)N1c1ccc(OC(F)F)cc1 | - | - | - | 106.8 | -
CCOc1cc(C)c(-c2onc(C(F)(F)F)c2-c2csc(C)n2)c(O)c1 | - | - | - | 104.9 | 72.3
CCCCNC(=S)NCCN1CCN(C(=S)NCCCC)CC1 | - | - | - | - | .
Cc1ccc(N(C(=O)Cn2nnc(-c3ccccc3)n2)C(C(=O)NC2CCCCC2)c2ccccn2)cc1C (stereo unspecified) | - | - | - | - | .
CCn1c(=O)c(=O)[nH]c2cc(C(=O)NC3CCCC3)ccc21 | - | - | - | - | .
FC(F)(F)c1cccc(NC(=S)Nc2ccc(Cl)cc2Cl)c1 | - | - | - | 105.2 | 100.7
COc1cc(/C=C/c2nc(N)nc(-c3ccccc3O)n2)cc(OC)c1OC | - | - | - | 96.2 | 76.5
Cc1ccc2[nH]c3c(c2c1)CN(C(=O)CN1CCN(c2cccc(C)c2C)CC1)CC3 | - | 65.9 | - | 102.5 | 112.3
C/C(N)=C(/C#N)C(=O)COC(=O)C1CCC(C(C)(C)C)CC1 (stereo unspecified) | - | - | - | 97.3 | 86.7
Cc1cccc(NC(=S)N(Cc2cccs2)Cc2cc3cc(C)ccc3[nH]c2=O)c1 | - | - | - | - | .
Cc1ccc2nc(-c3ccc(NC(=O)CN4C(=O)c5ccccc5C4=O)cc3)sc2c1 | - | - | - | - | .
Oc1ccc(Br)cc1-c1nc2cnccn2c1NC1CCCCC1 | - | 85.3 | - | 97.6 | 87.4
C[N+]1(CCC(=O)c2ccccc2)CCCCC1 | - | - | - | 97.3 | -
O=C1ON=C(c2ccccc2)/C1=C/c1ccco1 | - | - | - | 104 | -
Cc1cc2ncn(/N=C/c3ccc4c(c3)OCO4)c2cc1C | - | - | - | 96.3 | -
SMILES | WT yeast gro inh | L major viab | RAM inhibit | CHOP inh | CHOP confirm
CCOc1ccccc1CNCc1ccc(C(=O)O)cc1 | - | - | - | - | .
O=C(Cc1ccccc1)NCC(=O)N/N=C/c1ccc(Cl)cc1 | - | - | - | - | .
CCC(C)(C)NC(=O)C(c1cccn1C)N(Cc1ccc(OC)cc1)C(=O)Cn1nnc2ccccc21 (stereo unspecified) | - | - | - | 103.3 | -
COC(=O)c1cc(NS(=O)(=O)c2ccc3c(c2)CCC(=O)N3)cc(C(=O)OC)c1 | - | - | - | - | .
Cc1ccc2oc(-c3cccc(NC(=O)Cc4cccs4)c3)nc2c1 | . | - | - | 97.7 | -
CCOc1cc(/C=N/N=C2/NC(=O)C(CC(=O)O)S2)ccc1OCc1ccccc1Cl (stereo unspecified) | - | - | - | - | .
CC(C)(C)n1nnnc1CN(Cc1ccc(F)cc1)Cc1ccco1 | - | - | - | 101 | -
Cc1nc(NCCc2ccc(S(N)(=O)=O)cc2)c2c3c(sc2n1)CCC3 | - | - | - | - | .
Cc1nc(C(=O)NC2CCOCC2)sc1C1(C)CC(c2cccc([N+](=O)[O-])c2)=NO1 (stereo unspecified) | . | . | . | - | .
COc1cc(/C=N/N=C(\N)c2nonc2N)cc(OC)c1O | . | . | . | - | .
COc1ccc(N(C(C)=O)S(=O)(=O)c2cccs2)cc1 | - | - | - | - | .
COc1cc(OC)cc(C(=O)N[C@H](C(=O)OCC(=O)NC(=O)NC(C)(C)C)C(C)C)c1 | - | - | - | - | .
CN(c1ccccc1)S(=O)(=O)c1cccc(NS(=O)(=O)c2ccc(/C=C/C(=O)O)cc2)c1 | - | - | - | - | .
Cc1ccccc1N1C(=O)CC(Sc2nnc(-c3ccccc3)o2)C1=O (stereo unspecified) | - | - | - | 108.3 | -
CCOC(=O)C(NS(=O)(=O)c1ccc(Br)cc1)C(C)C (stereo unspecified) | - | - | - | - | .
CCCOC(=O)c1ccc(Oc2cn[nH]c2-c2ccc(OC)cc2O)cc1 | 78 | 85 | - | 106 | 116
NC(=O)CC(NC(=O)Cc1ccc(Br)cc1)c1ccc(NCc2cc(F)ccc2F)c([N+](=O)[O-])c1 (stereo unspecified) | . | . | . | 97.0 | -
Cc1ccc(NC(=O)Nc2nnc(-c3ccncc3)s2)cc1C | - | - | - | 103.8 | -
O=C(Nc1ccc(O)c(-c2nc3ccccc3s2)c1)c1cc(=O)c2ccccc2o1 | - | - | - | 108 | -
CN1CCN(CC(=O)N2CCn3c4c(c5cc(C6CCCCC6)ccc53)CCCC42)CC1 (stereo unspecified) | - | 101 | - | . | 132
CCOC(=O)c1cnc(-n2nc(C)cc2C)nc1NCCO | - | - | - | - | .
CCOC(=O)c1cc(-c2cccs2)nc2c1c(C)nn2-c1ccccn1 | 69 | - | - | 99 | 100
Cc1c(NC(=S)NC(=O)C2CCCCC2)c(=O)n(-c2ccccc2)n1C | - | - | - | - | .
O=c1c2[nH]c3ccc(F)cc3c2nc2n1CCCS2 | - | - | - | - | .
Cn1c2ccccc2c(=O)c2c(=O)n(C3CCCCCC3)c(C3CCCCC3)nc21 | - | 73.7 | - | 105.2 | 121.8
SMILES | WT yeast gro inh | L major viab | RAM inhibit | CHOP inh | CHOP confirm
CCc1ccccc1-n1nnnc1-c1cnccc1C(F)(F)F | . | . | . | - | .
O=[N+]([O-])c1c(NCCCO)cc(Sc2ccc(Cl)cc2)c2nonc12 | - | - | - | 110.7 | 141.0
O=C(C1=C(c2ccccc2)C(=O)c2ccccc2C1=O)c1ccccc1 | - | - | - | 104 | 112
CN(c1ccccc1)S(=O)(=O)c1cccc(NC(=O)COC(=O)C2CCCCC2)c1 | . | . | . | - | .
CC(=O)OCCCNc1cc(Sc2nc3ccccc3s2)c2nonc2c1[N+](=O)[O-] | 96.5 | 65.0 | - | 109.0 | -
CCCCn1c(/N=C/c2ccc3c(c2)OCO3)nc2ccccc21 | - | - | - | 98.2 | -
COc1ccc(OCC(=O)Nc2ccccc2-c2ccccc2)cc1 | - | - | - | - | .
Cn1c2ccccc2c(=O)c2c(=O)n(C3CCCCC3)c(-c3cccs3)nc21 | - | - | - | 96.9 | -
Cc1cccc(CN2CCC(CNC(=O)CSc3cc(=O)n(C)c4cc(Cl)ccc34)CC2)c1 | . | . | . | - | .
CC(=O)Cn1ncc(Br)c(Br)c1=O | - | 71.2 | 9.9 | 104.8 | -

Screens as filed in PubChem BioAssay.
